An excerpt weighted towards active compounds, which were near 6.8% of everything screened.
T cruzi growth-1 = blocks T. cruzi growth in NIH3T3 culture; 77,000 compounds, 5.9% hits; inhibition, % at 8.34 µM; T. cruzi beta-gal in NIH3T3, GalScreen luminescence, 90 h;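 active = mean inhibition above about 93%, with at least 55% of replicates each passing it, limit read from the data, passing the limit was not always enough; inconclusive = only one of those two conditions holds; inactive = neither condition holds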
Pf Dd2 inh = inhibitors of Plasmodium falciparum Dd2 growth; P. falciparum Dd2 growth, SYBR Green, 72 h; stronger effect = lower value; 94,000 compounds, 2.3% hits; activity change, % at 10 µM; in the data active = activity change below about -80%; inconclusive = no clear call, values can overlap the other calls
C diff HTS = inhibitors of Clostridium difficile growth; 86,000 compounds, 0.25% hits; Clostridium difficile clinical isolate growth, OD600, 24 h; stronger effect = lower value; AID 1259249; growth activity, negative = inhibition, % at 16 µg/mL (by protocol);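 active = mean growth activity at or below -80% and every replicate also at or below -80%; inconclusive = mean at or below -80% but some replicate above -80%; inactive = mean growth activity above -80%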;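 also: 0% = DMSO wells and -100% = levofloxacin 16 µg/mL wells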
T cruzi growth-2 = blocks T. cruzi growth in NIH3T3 host cells; shares compounds with T cruzi growth-1; T. cruzi beta-gal in NIH3T3, GalScreen luminescence, 90 h; inhibition, % at 8.35 µM; 5,600 compounds, 72% hits; AID 651739;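 active = mean replicate inhibition above about 95% and at least 55% of replicates individually reaching it, limit read from the data; inconclusive = only one of the two criteria is met; inactive = neither criterion is met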
T cruzi growth-3 = blocks T. cruzi growth in NIH3T3 host cells; shares compounds with T cruzi growth-1; T. cruzi beta-gal in NIH3T3, GalScreen luminescence, 90 h; inhibition, % at 2.09 µM; 5,600 compounds, 21% hits;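 active = mean inhibition above about 95%, with at least 55% of replicates also reaching it, limit read from the data; inconclusive = meets just one of the two conditions; inactive = meets neither condition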;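 also: plate controls were neutral control median for no effect and positive control median for full effect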
NIH3T3 tox = NIH/3T3 (mouse) viability loss. 5,600 compounds, 14% hits. NIH/3T3 viability, CellTiter-Glo ATP luminescence, 90 h. shares compounds with T cruzi growth-1. cytotoxicity (signal decrease), % at 8.35 µM;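 active = mean signal decrease across replicates above about 35% based on untreated-well scatter, with enough replicates individually passing, limit read from the data; inconclusive = no rule stated though some were filed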;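 also: 0% = median of neutral control wells and 100% = median of positive control wells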
3T3 cytotox 2 = NIH/3T3 (mouse) viability loss | AID 651744 | inhibition, % at 24.9 µM | shares compounds with T cruzi growth-1 | NIH/3T3 viability, CellTiter-Glo ATP luminescence, 90 h | 5,600 compounds, 56% hits;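 active = mean loss of cell viability signal at or above a set limit, and enough replicates individually reaching it; inconclusive = meets only the mean limit or only the replicate share; inactive = meets neither condition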;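 also: 0% = median of neutral control wells and 100% = median of positive control wells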
Starred values were filed as active, the others as inactive; ? = inconclusive; nt = not tested or not shown.

SMILES	T cruzi growth-1	Pf Dd2 inh	C diff HTS	T cruzi growth-2	T cruzi growth-3	NIH3T3 tox	3T3 cytotox 2
COc1ccc(S(=O)(=O)N(C)C[C@@H]2Oc3ccc(NC(=O)Cc4cn(C)c5ccccc45)cc3C(=O)N([C@@H](C)CO)C[C@@H]2C)cc1	102.0*	-73.4	5.9	84.6	27.1	-5.1	46.4*
C[C@@H]1CN([C@H](C)CO)C(=O)c2cc(N(C)C)ccc2O[C@H]1CN(C)C(=O)Nc1ccc(C(F)(F)F)cc1	nt	8.2	2.4	nt	nt	nt	nt
C[C@H]1CN([C@@H](C)CO)C(=O)c2cc(/C=C/c3ccccc3)cnc2O[C@H]1CN(C)C(=O)Nc1ccccc1F	101.3*	-27.8	-5.2	?	22.5	17.0	51.2*
C[C@@H]1CN([C@@H](C)CO)C(=O)c2c(c3ccccc3n2C)-c2ccccc2CO[C@H]1CN(C)Cc1ccc(Oc2ccccc2)cc1	nt	-77.9	51.1	nt	nt	nt	nt
C[C@@H]1CN([C@@H](C)CO)S(=O)(=O)c2ccc(-c3ccccc3)cc2O[C@@H]1CN(C)Cc1cccnc1	90.4	-11.9	-5.5	nt	nt	nt	nt
Cc1ccccc1S(=O)(=O)N(C)C[C@H]1OCc2ccccc2-c2c(n(C)c3ccccc23)C(=O)N([C@@H](C)CO)C[C@@H]1C	?	-85.1*	nt	100.8*	83.7	10.2	?
C[C@@H]1CCCCO[C@@H](CN(C)Cc2ccc3c(c2)OCO3)[C@@H](C)CN([C@@H](C)CO)C(=O)c2cc(NC(=O)Nc3ccc4c(c3)OCO4)ccc2O1	86.9	-17.9	nt	nt	nt	nt	nt
CCCN(C)C[C@@H]1OCCCC[C@@H](C)Oc2ccc(NC(=O)Nc3ccc(F)cc3)cc2C(=O)N([C@H](C)CO)C[C@@H]1C	32.3	18.2	6.2	nt	nt	nt	nt
CCCN(C)C[C@@H]1OCCCC[C@@H](C)Oc2ccc(NS(=O)(=O)c3ccc(C)cc3)cc2C(=O)N([C@@H](C)CO)C[C@@H]1C	52.0	-62.7	13.7	nt	nt	nt	nt
N#C[C@H]1[C@H](c2ccc(C#CC3CC3)cc2)[C@H](CO)N1S(=O)(=O)c1ccccc1	100.6*	-69.7	0.5	102.8*	109.4*	-1.5	34.3*
C[C@@H]1CN([C@@H](C)CO)C(=O)c2c(c3ccccc3n2C)-c2ccccc2CO[C@@H]1CN(C)Cc1ccc(F)cc1	nt	-56.1	24.3	nt	nt	nt	nt
O=C(O)C[C@H]1C[C@H]2c3cc(NC(=O)c4ccc5c(c4)OCO5)ccc3O[C@H]2[C@@H](CO)O1	-4.0	0.3	-0.9	nt	nt	nt	nt
COc1ccc(-c2ccc([C@H]3[C@@H](CO)N(C(=O)CN(C)C)[C@H]3C#N)cc2)cc1	105.1*	-0.3	0.5	108.5*	21.7	19.6	?
C[C@@H]1CN([C@H](C)CO)S(=O)(=O)c2ccc(C3=CCCC3)cc2O[C@@H]1CN(C)C(=O)Cc1ccncc1	81.7	-49.3	2.0	nt	nt	nt	nt
CN1C(=O)c2cc(NC(=O)C3CCCCC3)ccc2OC[C@@H]2O[C@@H](CC(=O)NCc3ccccc3F)CC[C@H]21	-16.5	-11.6	19.8	nt	nt	nt	nt
CCC(=O)N(C)C[C@@H]1Oc2cc(-c3ccc(C)cc3)ccc2S(=O)(=O)N([C@@H](C)CO)C[C@@H]1C	75.6	-18.7	-2.6	nt	nt	nt	nt
C[C@@H]1CN([C@@H](C)CO)S(=O)(=O)c2ccc(C3=CCCCC3)cc2O[C@H]1CN(C)S(=O)(=O)c1ccc(F)cc1	121.4*	-78.3	7.2	103.6*	92.1	28.9	30.6*
Cc1noc(C)c1NC(=O)Nc1ccc2c(c1)CC(=O)N([C@H](C)CO)C[C@H](C)[C@H](CN(C)C)O2	nt	8.4	3.5	nt	nt	nt	nt
Cc1noc(C)c1NC(=O)N[C@H]1C=C[C@H](CC(=O)N2CCCCC2)O[C@H]1CO	21.9	14.3	5.7	nt	nt	nt	nt
O=C(C[C@H]1CC[C@@H](NS(=O)(=O)c2ccccc2F)[C@H](CO)O1)NCCCN1CCOCC1	-16.4	22.6	nt	nt	nt	nt	nt
C[C@@H]1CN([C@@H](C)CO)S(=O)(=O)c2ccc(C3=CCCCC3)cc2O[C@@H]1CN(C)S(=O)(=O)c1ccc(F)cc1	120.5*	-34.0	2.8	97.8*	84.1	23.6	74.8*
COc1cccc(C(=O)Nc2ccc3c(c2)C(=O)N(C)C[C@@H](OC)[C@H](C)CN(CCc2ccccc2)[C@@H](C)CO3)c1	92.5*	-49.2	nt	107.8*	82.8	28.3	7.6
Cc1cccc(-c2ccc([C@@H]3[C@H](CO)N4CCCCN(S(=O)(=O)c5ccccc5C)C[C@@H]34)cc2)c1	64.2	-76.6	-2.6	nt	nt	nt	nt
COc1cccc(CNC(=O)c2cc3c(c(-c4cccc(-c5cccc(C#N)c5)c4)n2)[C@@H](CCO)N([S@](=O)C(C)(C)C)C3)c1	91.9	-50.6	nt	nt	nt	nt	nt
C[C@@H]1CN([C@@H](C)CO)S(=O)(=O)c2ccc(-c3ccncc3)cc2O[C@@H]1CN(C)Cc1ccccc1	86.4	-29.1	-0.5	nt	nt	nt	nt
SMILES	T cruzi growth-1	Pf Dd2 inh	C diff HTS	T cruzi growth-2	T cruzi growth-3	NIH3T3 tox	3T3 cytotox 2
C[C@H](CO)N1C[C@H](C)[C@@H](CN(C)CC2CCOCC2)Oc2ncc(-c3cccc(F)c3)cc2C1=O	nt	18.7	-4.1	nt	nt	nt	nt
N#Cc1ccc(-c2ccc([C@H]3[C@H](CO)N4CCCCN(S(=O)(=O)c5ccccc5)C[C@@H]34)cc2)cc1	116.2*	-36.4	20.2	108.4*	54.8	51.2*	88.1*
CS(=O)(=O)N1CCCCN2[C@H](CO)[C@H](c3ccc(C#Cc4ccccn4)cc3)[C@@H]2C1	113.0*	-7.5	-3.5	88.6	48.2	0.4	12.4
C/C=C/c1ccccc1[C@H]1[C@@H](C#N)N(C(=O)CN2CCOCC2)[C@@H]1CO	nt	25.5	40.3	nt	nt	nt	nt
C/C=C/c1ccc([C@H]2[C@@H](C#N)N(c3ncc(CC)s3)[C@@H]2CO)cc1	99.4*	20.3	-1.7	102.0*	66.6	-8.6	12.1
COc1ccc(C#Cc2ccc3c(c2)[C@@H]2[C@@H](CCN2C(=O)NC(C)C)[C@@H](CO)N3C)cc1	60.4	-5.9	-15.7	nt	nt	nt	nt
CO[C@@H]1CN(C)C(=O)c2ccc(NS(C)(=O)=O)cc2OC[C@@H](C)NC[C@@H]1C	-17.2	42.7	-2.1	nt	nt	nt	nt
C[C@@H]1CN([C@@H](C)CO)C(=O)Cc2cc(NC(=O)c3ccncc3)ccc2O[C@@H]1CN(C)C(=O)NC1CCCCC1	-24.4	-0.8	1.9	nt	nt	nt	nt
C[C@@H]1CCCCO[C@H](CN(C)C(=O)NC2CCCCC2)[C@@H](C)CN([C@H](C)CO)C(=O)c2cc(NC(=O)NC3CCCCC3)ccc2O1	-0.7	-13.7	16.5	nt	nt	nt	nt
CCCNC(=O)Nc1ccc2c(c1)C(=O)N(C)C[C@H](OC)[C@H](C)CN(C(=O)C1CCOCC1)[C@@H](C)CO2	9.3	-12.0	nt	nt	nt	nt	nt

Screening data from PubChem BioAssay.
